Bioassay records as filed in PubChem.
Dicer processing: inhibitors of human Dicer processing of pre-microRNA | hit rate 6% among 47,000 | cat-ELCCA pre-miR-21 Dicer processing, chemiluminescence; active compounds read high | Q9UPY3 | z-score at 25 µM | AID 1347074; in the data active means z-score above about 3, passing the limit was not always enough;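 further: plate controls were vehicle for no effect and no enzyme for full effect; higher signal means more uncleaved substrate so more Dicer inhibition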
* marks the source's active call; other numbers are inactive results. The sample as a whole holds a higher share of hits than the screen did.

SMILES	Dicer processing
CCn1c(SCC(=O)c2c(C)[nH]c3ccccc23)nnc1-c1ccco1	2.6
CCn1c(SCC(=O)c2c[nH]c3ccccc23)nnc1-c1cccs1	2.1
CCC(C)c1cc(N)nc2nc3ccccc3n12 (configuration not stated)	1.8
CC(=O)c1ccccc1C(=O)c1ccc(Cl)cc1	59*
Cn1c(=O)n(Cc2ccccc2Br)c2ccccc21	2.5
Cn1c2c(c(=O)[nH]c1=O)C(c1cccc(F)c1)C1=C(N2)c2ccccc2C1=O (configuration not stated)	0.01
O=C(c1ccc(Cl)cc1)C(Sc1ccc(Cl)cc1)c1ccccc1 (configuration not stated)	-1
O=C(O)CCCNS(=O)(=O)c1ccc(Cl)cc1	1.2
CC(=O)NNC(=O)C(C)n1nnc(-c2cc(C(F)(F)F)cc(C(F)(F)F)c2)n1 (configuration not stated)	-0.56
CCOC(=O)N/N=C(\C)c1ccccc1O	0.81
COc1ccc2c(=O)cc(-c3ccccc3)oc2c1	-0.36
Cc1cccc(Cn2nc(C(C)(C)C)cc2-c2nnc(SCC(=O)O)n2C2CCCCC2)c1	0.88
CCOC(=O)C1=C(C)Nc2nc3ccccc3n2C1c1ccc(O)cc1 (configuration not stated)	-0.38
O=C(Nc1ccc(C(F)(F)F)cc1)Nc1sccc1Cl	1.7
O=C(Cn1nc(-c2ccccc2)c2ccccc2c1=O)c1ccc(Br)cc1	-0.09
Cc1ccccc1-n1c(N)cc(=O)n(Cc2ccccc2)c1=O	-0.93
N=C(N)SCc1ccccc1Cl	-0.65
O=[N+]([O-])c1cc(/C=N/N=C/c2csc([N+](=O)[O-])c2)cs1	-0.23
CCCCCOC(=O)C1=C(C)NC2=C(C(=O)CC(C)(C)C2)C1c1cc2c(cc1Cl)OCO2 (configuration not stated)	-0.71
Cc1ccc2oc(=O)n(Cc3ccc(OC(C)C)cc3)c2c1	3.2*
CN(n1cnc2ccsc2c1=O)S(=O)(=O)c1ccc(Cl)cc1	0.02
CC(C)(CO)NC(=S)Nc1cccc(F)c1	-0.02
O=C(O)CCC(C(=O)O)N1C(=O)c2ccccc2C1=O (configuration not stated)	3.2*
Cc1nc2c(cnn2-c2ccccc2)c(=O)n1NC(=O)Nc1ccc(Cl)c(Cl)c1	4.7*
O=C1CC(C(=O)Nc2cccc(Cl)c2)n2c(nc3ccccc32)N1 (configuration not stated)	1.3
SMILES	Dicer processing
COC(=O)CCSc1nc2c(c(=O)[nH]1)C(C)(C1CCCCC1)Cc1ccccc1-2 (configuration not stated)	3.7*
Cc1cc(NS(=O)(=O)c2ccc(Nc3nc(-c4ccc(Cl)cc4)cs3)cc2)no1	2.9
COC(=O)C/C(=N/NC(=O)c1cc([N+](=O)[O-])ccc1N)C(=O)OC	0.65
O=c1oc2cc(S(=O)(=O)N3CCCC3)ccc2c2ccc(S(=O)(=O)N3CCCC3)cc12	3.5*
O=C1CC(c2ccccc2)CC2=C1C(c1cccs1)Nc1ccccc1N2 (configuration not stated)	-0.49
Cc1ccc(S(=O)(=O)n2nc(-c3ccc(Cl)cc3)nc2NCc2ccco2)cc1	3.4*
CC(C)n1c(SCc2ccccc2F)nc2c1c(=O)n(C)c(=O)n2C	-0.32
COc1ccc(NC(=O)Cn2cnc([N+](=O)[O-])n2)c(OC)c1	-0.56
O=C1NC(=S)/C(=C/c2ccccc2O)S1	-1.5
Cn1c(=O)n(CC(=O)O)c(=O)c2c1nc1n2CCCN1c1ccc(Oc2ccccc2)cc1	-2.1
O=C(O)CCC(=O)N1CCc2c([nH]c3ccccc23)C1C(F)(F)F (configuration not stated)	1
COc1ccc(C2Oc3ccccc3C3CC(c4cc(OC)ccc4O)=NN32)cc1 (configuration not stated)	9.8*
CCOC(=O)Sc1ccc2ccccc2c1	-0.58
Cc1ccc(-c2c3c(=O)n(C)c(=O)n(C)c3cn2C)cc1	0.83
CCOC(=O)C1=C(C)Nc2nnnn2C1c1ccccc1Cl (configuration not stated)	0.19
CCOC(=O)C(O)(NC(=O)c1ccccc1Cl)C(F)(F)F (configuration not stated)	0.08
Cc1ccc(NC(=O)CCC(=O)O)cc1	-0.07
Cc1ccccc1-c1nc2sc3c(c2c(=O)o1)CCC3	0.99
CCCOc1ccc(C2C(C(=O)OC(C)C)=C(C)NC3=C2C(=O)CC(C)(C)C3)cc1OC (configuration not stated)	-0.83
Cc1cnc(NS(=O)(=O)c2ccccc2)c(Br)c1	-0.02
COC(=O)c1sc(-c2ccc(Cl)cc2)cc1NC(=O)c1cc(C)nn1C	-0.98
O=C(Nc1ccc(F)c(Cl)c1)c1cccnc1Sc1cccs1	-2.4
O=C(O)C1CC(=O)N(c2ccc(Oc3ccccc3)cc2)C1 (configuration not stated)	1.6
Cc1cc(S(=O)(=O)n2cccc2)c(C)cc1Cl	-0.38
Cc1ccc(S(=O)(=O)Nc2ncccc2OCc2ccc(Cl)c(Cl)c2)cc1	-0.73
SMILES	Dicer processing
O=C(c1cccc(C(F)(F)F)c1)N1CCc2sccc2C1c1ccc(OC(F)(F)F)cc1 (configuration not stated)	1.4
COc1ccc(-c2cc(=O)c3c(=O)n(-c4ccccc4)[nH]c3[nH]2)cc1	-1
COc1ccc2ccccc2c1C(O)c1nccn1C (configuration not stated)	-3.6
O=C(NC(=S)N1CCN(c2ncc(C(F)(F)F)cc2Cl)CC1)c1ccccc1	30*
O=C(Nc1cccc(Cl)c1)O/N=C1\CC(c2ccccc2)Oc2ccccc21 (configuration not stated)	-0.91
c1ccc(C2Oc3ccccc3C3CC(c4cccnc4)=NN32)cc1 (configuration not stated)	0.1
Cc1ccc(S(=O)(=O)NN=C2CC3(C)CC(=NNS(=O)(=O)c4ccc(C)cc4)CC3(C)C2)cc1 (configuration not stated)	-2.4
CCNS(=O)(=O)c1ccc2c(c1)C(=O)c1cc(S(=O)(=O)NCC)ccc1-2	-0.19
c1ccc2c(c1)NC(c1ccc3c(c1)CCO3)n1cccc1-2 (configuration not stated)	3.4*
CCC1(c2ccccc2)C(N)=Nc2ccccc21 (configuration not stated)	0.8
COc1ccc(C2CC(=O)C3=C(C2)NC(C)=C(C#N)C3c2ccc(Br)cc2)cc1 (configuration not stated)	0.83
COc1ccc(/C(O)=C2/C(=O)C(=O)N(CCN3CCOCC3)C23C(=O)N(C)c2ccccc23)cc1 (configuration not stated)	3.5*
O=C1c2cccnc2C(=O)N1c1ccc(Br)cc1OC(F)(F)F	2
COc1cc(Cl)ccc1N=Cc1c(O)c2c(=O)n(C)c(=O)n(C)c2n(C)c1=O	0.17
Cc1ccc(S(=O)(=O)Nc2cc(Cl)c(O)cc2C)cc1	4.3*
CC(C)c1ccc(COC(=O)Nc2ccc(CSc3ccc(Cl)cc3)o2)cc1	-0.99
C/C(CC1(CC(C)C)CCCCC1)=N\NC(N)=O	1.5
COC(=O)/C=C(/Nc1ccc(Cl)cc1)C(=O)OC	1.9
O=C(O)/C=C\C(=O)Nc1ccc(OC(F)(F)F)cc1Br	3.8
CCCSc1nnc2c(n1)OC(C)=Nc1ccc(Br)cc1-2	3.7*
c1ccc(C2Nc3cccc4cccc(c34)N2)cc1	6.2*
COc1cccc(C2Oc3ccccc3C3CC(c4ccccc4O)=NN32)c1 (configuration not stated)	3.8
